Experimental data taken from PubChem BioAssay (Tox21).
Inconclusive results are not listed. Entries that show only a call come without a potency. Values without a mark were called inactive. Active and inactive are the calls of the source. The call rests on the fitted dose curve; in most records, active means well fitted inhibition curve with a large enough effect in the repeat runs; inconclusive means weak or mixed curves; inactive means flat fitted curve, though single readings scatter.

Assay: qHTS assay to identify small molecule HDAC inhibitors (AID 1259364); further: nearly all actives have a fitted effect of over 45% in size; on activity change, negative = inhibition: top concentration of the series differs between compounds
Conditions: HCT-116 HDAC-Glo I/II luminescence, 2 h; series mostly up to 92.4 µM
Description: U.S. Tox21 Program National Center for Advancing Translational Sciences [NCATS] NIH Chemical Genomics Center [NCGC] U.S. Environmental Protection Agency [EPA] National Institutes of Environmental Health Sciences [NIEHS] National Toxicology Program [NTP] U.S. Food and Drug Administration [FDA] Tox21 Assay Overview: Histone deacetylases (HDACs) are a group of epigenetic enzymes that regulate gene expression by histone deacetylation. HDACs are capable of introducing epigenetic modifications and such aberrations contribute to the onset and progression of several human diseases, thus making HDACs a popular therapeutic target. For identifying endogenous class I/II HDAC inhibitors a homogenous, luminogenic HDAC I/II cell based assay was used to measure the relative activity of class I and II HDACs from cells. Wild type HCT-116 cells were used to screen Tox21 libraries for identifying class I/II HDAC inhibitors.
Tox21 Assay Protocol Summary: HCT-116 cells were dispensed at 1,500 per well in 5uL of culture medium into white solid bottom 1536-well plates (Greiner Bio-One, Monroe, NC) using a Multidrop Combi (Thermo Scientific, Waltham, MA) dispenser. The assay plates were incubated at 37 C and 5% CO2 for an overnight, and then 23nL of compounds dissolved in DMSO and positive control were transferred using a Pintool station (Wako, San Diego, CA). The assay plates were incubated at 37C and 5% CO2 for 2hr. After compound treatment, 4uL of HDAC-Glo reagent (Promega Corporation, Madison, WI) was added to each well of the assay plates using Flying Reagent Dispenser (FRD, Aurora Discovery, San Diego, CA) and incubated the assay plates at room temperature for 30min. The luminescence signal was quantified using a ViewLux plate reader (Perkin Elmer, Shelton, CT).
Potency means the concentration at half of the fitted maximal effect.

Row | SMILES | Potency | activity change, negative = inhibition
1 | CC(=O)c1cccnc1 | inactive | –
2 | COc1ccnc2c1CCCCC2S(=O)c1nc2ccccc2[nH]1 (stereo not given) | inactive | –
3 | O=[N+]([O-])c1ccc(Cl)cc1Cl | inactive | –
4 | CC(C)CC(C)(C)C | inactive | –
5 | CC(O)CN (stereo not given) | inactive | –
6 | Cc1nc(C)c(C)nc1C | inactive | –
7 | C[C@H](CN1CCCC1)C(=O)c1ccc(C(F)(F)F)cc1 | inactive | –
8 | O=P(c1ccccc1)(c1ccccc1)c1ccccc1 | inactive | –
9 | CCCCCC1CCC(=O)O1 (stereo not given) | inactive | –
10 | O=C(O)c1cc(C(=O)O)c(C(=O)O)cc1C(=O)O | inactive | –
11 | CCCCCO | inactive | –
12 | CCCCCCCCCCCCCCCCC(=O)O | inactive | –
13 | O=C(O)c1ccncc1 | inactive | –
14 | CCCCCCOC(=O)c1ccccc1 | inactive | –
15 | CC(C)(Cc1c[nH]c2ccccc12)NCC(O)COc1ccccc1C#N (stereo not given) | inactive | –
16 | O=[N+]([O-])c1cccc(I)c1 | inactive | –
17 | CC(=O)c1ccc(Cl)c(Cl)c1Cl | inactive | –
18 | CC(C)C[C@H](NC(=O)[C@H](Cc1ccccc1)NC(=O)c1cnccn1)B(O)O | inactive | –
19 | CC(=O)Oc1cccc2c1C(=O)c1c(OC(C)=O)cc(C(=O)O)cc1C2=O | inactive | –
20 | COc1ccc(C(=O)Nc2ccccc2)cc1[N+](=O)[O-] | 24.5 µM (active) | –

Row | SMILES | Potency | activity change, negative = inhibition
21 | N#C[C@@H]1CC(F)(F)CN1C(=O)CNC1CC2CCC(C1)N2c1ncccn1 (stereo not given in full) | inactive | –
22 | Cc1ccc(NC=O)c(C)c1 | inactive | –
23 | CC1(C)CC(O)CC(C)(C)N1[O] | inactive | –
24 | [O-][n+]1ccc(Cl)cc1 | inactive | –
25 | CCC(=O)O[C@@H]1C[C@H]2CC[C@]1(C)C2(C)C | inactive | –
26 | O=C(N[C@@H](Cc1ccccc1)[C@@H](O)C(=O)N1C[C@@H](O)[C@@H](O)C1)c1cc2cc(Cl)ccc2[nH]1 | inactive | –
27 | O=C1C=CCCC1 | inactive | –
28 | Cc1cc(C)n(CO)n1 | inactive | –
29 | COC=O | – | 0.883% [at 8.39 µM]
30 | O=C(O)c1ccccc1[N+](=O)[O-] | inactive | –
31 | Oc1ccc(CCNCCCCCCNCCc2ccccc2)cc1O | inactive | –
32 | CC1=C(C)C(=O)C(CCCCC#CCCCC#CCO)=C(C)C1=O | inactive | –
33 | CC1(COc2ccc(CC3SC(=O)NC3=O)cc2)CCCCC1 (stereo not given) | inactive | –
34 | Cc1cc(SC2=C(O)C[C@@](CCc3ccc(N)cc3)(C(C)C)OC2=O)c(C(C)(C)C)cc1CO | inactive | –
35 | CC(CN=Cc1ccccc1O)N=Cc1ccccc1O (stereo not given) | inactive | –
36 | C[C@H]1C[C@H]2[C@@H]3CCC4=CC(=O)C=C[C@]4(C)[C@@]3(F)[C@@H](O)C[C@]2(C)[C@@]1(O)C(=O)COP(=O)(O)O | inactive | –
37 | CC[C@H](NC(C)C)[C@H](O)c1ccc(O)c2[nH]c(=O)ccc12 | inactive | –
38 | CCc1c(C)[nH]c2c1C(=O)C(CN1CCOCC1)CC2 (stereo not given) | inactive | –
39 | COC(=O)c1cc(Cl)ccc1[N+](=O)[O-] | inactive | –
40 | CCCC(=O)OCc1ccccc1 | inactive | –
